Peg3 prom inh – inhibitors of Peg3 promoter; HeLa PEG-Prom luciferase reporter, luminescence, overnight; inhibition, % at 20 µM; 1.7% of 360,000 active; AID 588405;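 active = inhibition of at least 50% at 20 µM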
KKLEB tox – reduces viability of KKLEB cystic fibrosis airway cells. KKLEB CF airway cells viability, ATPlite luminescence, overnight; stronger effect = lower value; cells stimulated with P. aeruginosa culture filtrate. 0.36% of 360,000 active. activity change (cytotoxicity), % at 5 µM;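 active = corrected activity change at or below -50% at 5 µM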
MITF TRPM1 inh – reduces MITF-dependent TRPM1 promoter luciferase signal; SK-MEL-5 TRPM1 promoter luciferase, 24 h; inhibition, % at 12.5 µM; 0.83% of 330,000 active; AID 488899;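 active = mean inhibition across replicates of 60% or more, whatever share of single replicates reaches that level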
CF NFkB inh – inhibitors of cystic fibrosis induced NF-kB | AID 588850 | 0.86% of 360,000 active | inhibition, % at 5 µM | KKLEB NF-kB-GFP reporter, PAF-induced, GFP fluorescence overnight;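 active = at least 50% inhibition at 5 µM, scaled per plate between neutral and stimulator controls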;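 note: PAF is a Pseudomonas aeruginosa culture filtrate used as stimulus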
CHOP inh – blocks CHOP induction under ER stress; CHO-K1 CHOP-promoter luciferase, tunicamycin-induced, 15-18 h; inhibition, % at 10 µM; 3.8% of 220,000 active;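 active = compounds that reduced the stress-induced luciferase reporter signal by more than about 70% of percent inhibition, limit read from the data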
HIF-2a block – HIF-2a inhibition; 786-0 RCC cells HIF-2a reporter, luciferase luminescence, overnight; inhibition, % at 18.8 µM; 0.72% of 360,000 active; AID 624352;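 active = inhibition of the luminescence signal of 40% or more relative to plate controls, in a single-dose primary screen at 18.75 µM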
Of the large screens only hits and unclear results are named; the others gave an inactive call. Compounds with a hit are over-represented: about 4.3% of the library has one in this group of screens.

COc1cc2c3nnc(-c4ccc(F)cc4)c-3cn(Cc3ccc(F)cc3)c2cc1OC	Peg3 prom inh 98, MITF TRPM1 inh 73
COc1ccc(CN(C(=O)c2snc(C(N)=O)c2N)C(CC(C)C)C(=O)NC2CCCCC2)cc1 (stereo unspecified)	none (no result: CHOP inh)
Cc1ccc(C)c(-c2csc(N)c2C(=O)OC(C)C)c1	CHOP inh 80
COC(=O)C1=CN(c2ccc(C)cc2)C(N)=C(C#N)C1c1ccccc1F (stereo unspecified)	none (no result: Peg3 prom inh, KKLEB tox, MITF TRPM1 inh, CF NFkB inh, CHOP inh)
CC(/C=N/NC(=O)c1cc(-c2ccncc2)nc2ccccc12)=C\c1ccco1	MITF TRPM1 inh 68
O=C(Nc1ccccc1N1CCN(C(=O)c2ccccc2)CC1)c1ccc([N+](=O)[O-])o1	MITF TRPM1 inh 62 (no result: CHOP inh)
CCOc1ccc(-c2cnc3ccccc3n2)cc1	HIF-2a block 70.6
Cn1c(-c2ccccc2)cnc1SCC(=O)N1CCCc2ccccc21	none
COc1ccccc1C(CC(=O)Nc1ccc(Cl)cc1)c1ccc(OC(C)C)cc1 (stereo unspecified)	none
Cc1ccc(NC(=O)Cn2c(O)c(N=NC(=O)c3ccncc3)c3ccccc32)cc1	none
CCN(CC)c1ccc(C=Nc2cccc(S(=O)(=O)N3CCOCC3)c2)c(O)c1	none (no result: CHOP inh)
CC(C)(C)NC(=O)C(c1ccco1)N(C(=O)Cn1nnc(-c2ccc(F)cc2)n1)c1ccccc1F (stereo unspecified)	CHOP inh 83.6
CN1CCN(Cc2nc3ccccc3c(=O)n2Cc2nc(-c3ccccc3F)cs2)CC1	none
CN(C(=O)CN1C(=O)S/C(=C\c2ccc(Cl)cc2)C1=O)C1CCS(=O)(=O)C1 (stereo unspecified)	none (no result: CHOP inh)
COc1ccc(C2NCCc3c2[nH]c2ccccc32)cc1CN1CCc2cc(OC)c(OC)cc2C1C (stereo unspecified)	none
CC(C)c1nc(SCC(=O)c2ccc(F)cc2)c2ccccc2n1	CHOP inh 83.7
Cc1oc2c(c1C(=O)c1ccc(Cl)cc1)C(=O)C(=O)c1ccccc1-2	Peg3 prom inh 107.0, KKLEB tox -62.2, CF NFkB inh 86.2, HIF-2a block 93.8
O=C(Nc1ccc2nc3n(c(=O)c2c1)CCCC3)c1ccccc1F	none (no result: CHOP inh)
O=C(Cc1cccs1)N=Nc1c(O)[nH]c2ccc(Br)cc12	none
O=C(NC(c1ccccc1)c1ccccc1)c1ccc(=O)[nH]n1	none
O=[N+]([O-])c1cccc(N=Nc2ccc(O)cc2O)c1	CF NFkB inh 66 (no result: CHOP inh)
CCN(CC)Cc1nc2c(c(=O)[nH]1)C1(CCCC1)Cc1ccccc1-2	CHOP inh 84
CC12CCC(=O)C=C1CCC1C2C(O)CC2(C)C1CCC2(O)C(=O)CO (stereo unspecified)	CF NFkB inh 61 (no result: CHOP inh)
COc1ccc(N2CCN(C(=O)CN(c3ccc(OC)cc3)S(=O)(=O)c3ccccc3)CC2)cc1	none (no result: CHOP inh)
Nc1cc(=O)[nH]c(SCC(=O)N2CCCC2)n1	none (no result: CHOP inh)
CCCC(c1nnnn1C(C)(C)CC)N(Cc1ccco1)Cc1cc2ccc(OC)cc2[nH]c1=O (stereo unspecified)	CHOP inh 90.6
OC(CNC1CCCCC1)CON=C1CCSc2c(Cl)cccc21 (stereo unspecified)	Peg3 prom inh 95.6 (no result: MITF TRPM1 inh, CHOP inh)
CN(C)c1ccc(C(=O)n2nnc3ccccc32)cc1	CF NFkB inh 68.8
O=C(CS(=O)(=O)c1ccccc1)Nc1ccc(Cl)cn1	none (no result: CHOP inh)
Fc1ccc(-c2cn3ccccc3n2)cc1	none (no result: CHOP inh)
CCCCN(C)CCNC(=O)C1CCN(S(=O)(=O)c2cccc3nsnc23)CC1	none (no result: CHOP inh)
Cc1cccc(-n2nc3c([n+]2[O-])CCc2nonc2-3)c1C	none
S=c1[nH]nc(SCc2ccccc2)c2[nH]cnc12	none (no result: CHOP inh)
Cc1nn(-c2ccccc2)c2sc(C(=O)N3CCCCC3)cc12	CHOP inh 82
Cc1cc(Nc2ccc(C)c(C)c2)c2ccccc2n1	none (no result: CHOP inh)
Cc1onc(-c2c(Cl)cccc2Cl)c1C(=O)n1nnc2ccccc21	CHOP inh 95.7 (no result: Peg3 prom inh, KKLEB tox, MITF TRPM1 inh, CF NFkB inh, HIF-2a block)
Cn1nc(C(F)(F)F)c(-c2ccc(Br)cc2)c1NC(=O)Nc1ccc(F)cc1F	Peg3 prom inh 51, CHOP inh 77
CCOc1cc(CNC2CCCC2)cc(Cl)c1OCc1ccccc1	Peg3 prom inh 57
Cn1c(SCC(=O)c2ccc3c(c2)Cc2ccccc2-3)nnc1-c1cccc(N)c1	CHOP inh 93
CC1CN(C(=O)/C=C/c2ccc([N+](=O)[O-])s2)CC(C)O1 (stereo unspecified)	none
Cc1ccsc1/C=N/Nc1ccc(C(=O)O)cc1	MITF TRPM1 inh inconclusive, HIF-2a block 57 (no result: CHOP inh)
CSc1cccc(NC(=O)/C=C/c2ccccc2)c1	none
N#Cc1nc(-c2ccc(F)cc2)oc1NCc1cccc2c1OCO2	CHOP inh 84 (no result: MITF TRPM1 inh)
CCOC(=O)C1=C(C(=O)OCC)N(Cc2ccccc2)CCC1=O	none (no result: CHOP inh)
O=C1c2ccccc2C(c2nnnn2Cc2ccccc2)N1Cc1cccnc1 (stereo unspecified)	none (no result: Peg3 prom inh, KKLEB tox, MITF TRPM1 inh, CF NFkB inh, CHOP inh)
CCOc1cc(/C=C2/NC(=O)N(CC(=O)Nc3cccc(C)c3)C2=O)ccc1O	none
Cc1cc(C)n(CCCN2CCC(C(=O)Nc3cccc(-c4cccc(F)c4)c3)CC2)n1	Peg3 prom inh 69, MITF TRPM1 inh 62 (no result: CHOP inh)
C[C@]12CCC(=O)C=C1CC[C@@H]1[C@@H]2[C@@H](O)C[C@@]2(C)[C@H]1CC[C@]2(O)C(=O)CO	CF NFkB inh 73
COc1ccc(C(=O)c2ccc(Cl)cc2)cc1	none
CCOC(=O)c1c(NC(=O)COC(=O)C2CC2C)sc(C)c1C (stereo unspecified)	CHOP inh 70
O=C(NCC(=O)N(c1ccc(F)cc1)C(C(=O)NC1CCCCC1)c1cccnc1)c1ccco1 (stereo unspecified)	none (no result: CHOP inh)
c1ccc(CCNc2nc(-c3ccccn3)nc3ccccc23)cc1	CHOP inh 81
N#Cc1cnn2c1nc(N1CCCCC1)c1ccccc12	Peg3 prom inh 51
Nc1nc(Nc2ccccc2)sc1C(=O)c1ccccc1	Peg3 prom inh 91.1, CF NFkB inh 87.4
COc1ccc(NC(=O)Cn2nnc(C(=O)NCc3ccccc3OC)c2N)cc1Cl	CHOP inh 72
O=C(NC(=S)Nc1nc2ccccc2s1)c1cccs1	KKLEB tox -56
O=C(NC1CCCCC1)c1cc(S(=O)(=O)N2CCCC2)ccc1Cl	none (no result: CHOP inh)
Cc1ccccc1C(=O)NC1CCN(CC(=O)NCc2ccccc2)CC1	none (no result: CHOP inh)
COc1ccc(CNC(=O)c2ccc(-c3c(C)noc3C)c3ccoc23)cc1OC	none (no result: MITF TRPM1 inh, CHOP inh)
O=C(CN1CCN(c2ccccc2)CC1)Nc1cccc(C(F)(F)F)c1	CHOP inh 78.9
Cc1cccc(C)c1OCc1nnc(SCC(=O)Nc2nccs2)o1	none
CCc1nc2ccc(C(=O)N(CC)CCN(C)C)cn2c1N(CC)CCOC	none (no result: MITF TRPM1 inh, CHOP inh)
CCN=c1scc(-c2ccco2)n1/N=C/c1ccc(O)cc1	CHOP inh 76
